Laboratory results taken from PubChem BioAssay (NCI).
Several values for one entry are separate records, joined by “and”; a condition that tells them apart may be missing. Equal entries are not always repeated. This is part of a sample that, as a whole, favours compounds with a hit. Of some 83,000 tested, about 20% had one in any assay.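 How to read the values: 0–100, growth inhibition (40 = 60% inhibited); 0, no net growth; -100 to 0, cell death (-40 = 40% of starting cells died; -100 = all dead).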 Activity calls are given as the source filed them. The calls were made as follows: active = growth percent below 10; inactive = the rest.

How the values were obtained:
Assay in all cases: NCI-60 one-dose screen, 48 h (100 = growth as untreated, 0 = no growth, -100 = all killed)
HCT-15 colon = conditions: 10 µM
HT29 colon = conditions: 10 µM
SNB-75 CNS = conditions: 10 µM
SNB-19 CNS = conditions: 10 µM
U251 CNS = conditions: 10 µM unless noted
PC-3 prostate = conditions: 10 µM
SK-MEL-5 melanoma = conditions: 10 µM unless noted
UACC-62 melanoma = tested on: UACC-62 melanoma
LOX IMVI melanoma = conditions: 10 µM unless noted
SK-MEL-28 melanoma = conditions: 10 µM
SK-MEL-2 melanoma = conditions: 10 µM
EKVX NSCLC = conditions: 10 µM
SN12C renal = conditions: 10 µM
UO-31 renal = conditions: 10 µM
TK-10 renal = tested on: TK-10 renal
ACHN renal = conditions: 10 µM
CAKI-1 renal = conditions: 10 µM
A498 renal = conditions: 10 µM
CCRF-CEM leukemia = conditions: 10 µM
MOLT-4 leukemia = conditions: 10 µM

Nc1ccc2cc3ccc(N)cc3nc2c1
growth (HCT-15 colon): 105% (inactive) and 15.3% (inactive) | growth (HT29 colon): 105% (inactive) and 4.36% (active) | growth (SNB-75 CNS): 101% (inactive) | growth (SNB-19 CNS): 108% (inactive) and 30.4% (inactive) | growth (U251 CNS): 104% (inactive) and 8.67% (active) | growth (PC-3 prostate): 94.5% (inactive) and 14.4% (inactive) | growth (SK-MEL-5 melanoma): 105% (inactive) and -3.97% (active) | growth (UACC-62 melanoma; 10 µM): 109% (inactive) and -35.5% (active) | growth (LOX IMVI melanoma): 105% (inactive) and -30.1% (active) | growth (SK-MEL-28 melanoma): 108% (inactive) and -6.93% (active) | growth (SK-MEL-2 melanoma): -26.2% (active) | growth (EKVX NSCLC): 88.3% (inactive) and 25.2% (inactive) | growth (SN12C renal): 86.2% (inactive) and 9.16% (active) | growth (UO-31 renal): 86.3% (inactive) and -14.7% (active) | growth (TK-10 renal; 10 µM): 120% (inactive) and 25.8% (inactive) | growth (ACHN renal): 108% (inactive) and 1.69% (active) | growth (CAKI-1 renal): 87.8% (inactive) and 4.44% (active) | growth (A498 renal): 85.6% (inactive) and 1.64% (active) | growth (CCRF-CEM leukemia): 6.51% (active) | growth (MOLT-4 leukemia): 90% (inactive) and 8.01% (active)

CC(=O)Nc1cc(C)ccc1C
growth (HCT-15 colon): 101% (inactive) | growth (HT29 colon): 95.3% (inactive) | growth (SNB-75 CNS): 96.2% (inactive) | growth (SNB-19 CNS): 101% (inactive) | growth (U251 CNS): 101% (inactive) | growth (PC-3 prostate): 106% (inactive) | growth (SK-MEL-5 melanoma): 93.3% (inactive) | growth (UACC-62 melanoma; 10 µM): 98.3% (inactive) | growth (LOX IMVI melanoma): 101% (inactive) | growth (SK-MEL-28 melanoma): 105% (inactive) | growth (SK-MEL-2 melanoma): 101% (inactive) | growth (EKVX NSCLC): 99.9% (inactive) | growth (SN12C renal): 101% (inactive) | growth (UO-31 renal): 88.1% (inactive) | growth (TK-10 renal; 10 µM): 96.2% (inactive) | growth (ACHN renal): 106% (inactive) | growth (CAKI-1 renal): 98.6% (inactive) | growth (A498 renal): 83.8% (inactive) | growth (CCRF-CEM leukemia): 128% (inactive) | growth (MOLT-4 leukemia): 110% (inactive)

O=C(Nc1ccc(C(=O)O)c(O)c1)c1ccccc1
growth (HCT-15 colon): 104% (inactive) and 99% (inactive) | growth (HT29 colon): 103% (inactive) and 105% (inactive) | growth (SNB-75 CNS): 96.4% (inactive) and 96.3% (inactive) | growth (SNB-19 CNS): 107% (inactive) and 102% (inactive) | growth (U251 CNS): 96.6% (inactive) and 104% (inactive) | growth (PC-3 prostate): 91% (inactive) and 97.5% (inactive) | growth (SK-MEL-5 melanoma): 107% (inactive) and 106% (inactive) | growth (UACC-62 melanoma; 10 µM): 96.7% (inactive) and 96.4% (inactive) | growth (LOX IMVI melanoma): 97.4% (inactive) and 97% (inactive) | growth (SK-MEL-28 melanoma): 110% (inactive) and 151% (inactive) | growth (SK-MEL-2 melanoma): 113% (inactive) and 97.3% (inactive) | growth (EKVX NSCLC): 98.9% (inactive) and 93.7% (inactive) | growth (SN12C renal): 95.2% (inactive) and 101% (inactive) | growth (UO-31 renal): 81.3% (inactive) and 88.6% (inactive) | growth (TK-10 renal; 10 µM): 106% (inactive) and 94.5% (inactive) | growth (ACHN renal): 96% (inactive) and 96.3% (inactive) | growth (CAKI-1 renal): 102% (inactive) and 85.8% (inactive) | growth (A498 renal): 121% (inactive) and 139% (inactive) | growth (CCRF-CEM leukemia): 130% (inactive) and 124% (inactive) | growth (MOLT-4 leukemia): 109% (inactive) and 119% (inactive)

COc1cccc2c1C(=O)c1c(O)c3c(c(O)c1C2=O)C[C@@](O)(C(C)=O)C[C@@H]3OC1CC(N)C(O)C(C)O1 (stereo partly specified)
growth (HCT-15 colon): 3.22% (active) | growth (HT29 colon): 1.89% (active) | growth (SNB-75 CNS): -82.7% (active) | growth (SNB-19 CNS): -9.95% (active) | growth (U251 CNS): 3.16% (active) | growth (PC-3 prostate): -25.8% (active) | growth (SK-MEL-5 melanoma): -90.5% (active) | growth (UACC-62 melanoma; 10 µM): -71.8% (active) | growth (UACC-62 melanoma; 50 µM): -98.9% (active) and -100% (active) | growth (LOX IMVI melanoma): 1.63% (active) | growth (SK-MEL-28 melanoma): -51% (active) | growth (SK-MEL-2 melanoma): -38.6% (active) | growth (EKVX NSCLC): -3.48% (active) | growth (SN12C renal): 8.87% (active) | growth (UO-31 renal): 11.3% (inactive) | growth (TK-10 renal; 10 µM): 18.5% (inactive) | growth (TK-10 renal; 50 µM): -97.7% (active) and -90.9% (active) | growth (ACHN renal): 0.546% (active) | growth (CAKI-1 renal): -31.1% (active) | growth (A498 renal): -71.7% (active) | growth (CCRF-CEM leukemia): -24.1% (active) | growth (MOLT-4 leukemia): -26.1% (active)

O=C(/C=C/c1ccccn1)c1ccccc1
growth (HCT-15 colon): -8.15% (active) | growth (HT29 colon): -67.2% (active) | growth (SNB-75 CNS): 66.2% (inactive) | growth (SNB-19 CNS): 61.8% (inactive) | growth (U251 CNS): -31.4% (active) | growth (PC-3 prostate): 69.3% (inactive) | growth (SK-MEL-5 melanoma): 74.7% (inactive) | growth (UACC-62 melanoma; 10 µM): 82.4% (inactive) | growth (LOX IMVI melanoma): -31.2% (active) | growth (SK-MEL-28 melanoma): 100% (inactive) | growth (SK-MEL-2 melanoma): 79.3% (inactive) | growth (EKVX NSCLC): 93.8% (inactive) | growth (SN12C renal): 61.2% (inactive) | growth (UO-31 renal): 56.5% (inactive) | growth (TK-10 renal; 10 µM): 19.5% (inactive) | growth (ACHN renal): -27.1% (active) | growth (A498 renal): 78.9% (inactive) | growth (CCRF-CEM leukemia): -12.6% (active) | growth (MOLT-4 leukemia): 3.13% (active)
